# Experimental data taken from PubChem BioAssay (NCI).
# About 83,000 compounds went through this panel and 20% of them were active in at least one assay; those are over-represented in the sample as a whole.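 In brief: 96-well plates, 48 h treatment, single concentration, percent growth endpoint.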 A number with no mark means an inactive call. Activity calls are given as the source filed them. Rule for the calls: active = growth percent below 10; inactive = the rest.
# Assays:
# Assay in all cases: NCI-60 one-dose screen, 48 h (100 = growth as untreated, 0 = no growth, -100 = all killed)
# Details in all cases: 10 µM unless noted
# [1] = test system: DU-145 prostate
# [2] = test system: K-562 leukemia
# [3] = test system: MALME-3M melanoma
# [4] = test system: MDA-MB-231 breast
# [5] = test system: RXF 393 renal
# [6] = test system: SF-268 CNS
# [7] = test system: SF-295 CNS
# [8] = test system: SF-539 CNS
# [9] = test system: UACC-257 melanoma
# [10] = test system: M14 melanoma
Structure (SMILES),growth [1],growth [2],growth [3],growth [4],growth [5],growth [6],growth [7],growth [8],growth [9],growth [10]
COc1cc(/C=C/C(=O)C(C(=O)/C=C/c2ccc(OC(=O)CCNC34CC5CC(CC(C5)C3)C4)c(OC)c2)C(=O)CCNC23CC4CC(CC(C4)C2)C3)ccc1OC(=O)CCNC12CC3CC(CC(C3)C1)C2 (centres undefined),-48.8% (active),0.83% (active),18.6%,13.3%,-68.8% (active),28.2%,37.5%,-23.7% (active),48.1%,-1.22% (active)
CC(C)N(Cc1ccccc1)c1c(S)ssc1=S,10.7%,15.1%,-4.76% (active),2.92% (active),-17.4% (active),28.8%,-5.63% (active),2.54% (active),5.96% (active),17.6%
CC1CN(/N=C/c2ccc([N+](=O)[O-])o2)C(=N)O1 (centres undefined),121%,108%,78.8%,102%,102%,90.1%,88.9%,96.9%,99.5%,106%
O=C(c1ccccc1)c1ccc(Oc2ccc([N+](=O)[O-])cc2[N+](=O)[O-])cc1,95.9%,11.9%,70.2%,89.5%,81.1%,87.8%,91.2%,55.3%,71%,53.8%
CCOc1cc(/C=C/C(=O)C(C(=O)/C=C/c2ccc(OC(=O)CNc3nc4ccccc4[nH]3)c(OCC)c2)C(=O)CNc2nc3ccccc3[nH]2)ccc1OC(=O)CNc1nc2ccccc2[nH]1,-24.8% (active),-26.2% (active),-35.1% (active),-16.3% (active),-71.4% (active),8.48% (active),-20.4% (active),-33.4% (active),21.1%,-6.17% (active)
O=C(c1ccccc1)C(CN1CCCCC1)c1ccccc1 (centres undefined),23.2%,0.176% (active),-3.92% (active),22.6%,42.4%,58.6%,98.8%,-15.7% (active),25.6%,-74.3% (active)
COC(=O)c1cc2c(/C=C3/NC(=S)NC3=O)coc2n1C,134%,95.6%,58.4%,82.2%,38.4%,37.7%,45.2%,82.2%,107%,–
CCOc1nc(-c2ccco2)n2nc(-c3ccco3)cc2n1,118%,114%,122%,98%,98.4%,106%,98.3%,89.6%,116%,132%
CC(C)Sc1nc(-c2ccc(Br)cc2)c(C#N)c(N2CCCCC2)n1,109%,116%,94.1%,90.9%,110%,103%,96.7%,104%,109%,104%
O=C1NC(=S)S/C1=C\c1cc(Br)ccc1O,105%,112%,71.8%,96.7%,115%,90.1%,111%,93.1%,105%,88.5%
Cc1ccccc1NC(=O)N/C(N)=N/c1nc2ccccc2s1,17.5%,6.45% (active),50.4%,43.2%,-2.64% (active),48.7%,11.8%,-17.9% (active),67.4%,9.91% (active)
O=C(C(=O)c1cc(Br)ccc1O)c1cc(Br)ccc1O,67.7%,42.8%,31.2%,64.8%,65.7%,38.1%,67.9%,53.2%,43.1%,66.9%
C[C@]12CCC(=O)C=C1CCC1C2[C@@H](O)C[C@@]2(C)C1CC[C@]2(O)C(=O)COC(=O)CCC(=O)O (some centres undefined),118%,117%,81.7%,94.7%,121%,107%,117%,97%,114%,104%
COc1ccc2c(c1)c(CC(=O)[Se]C)c(C)n2C(=O)c1ccc(Cl)cc1,-7.9% (active),29.8%,-41.9% (active),44.4%,4.4% (active),-26.5% (active),12.7%,-17.4% (active),3.77% (active),-13.9% (active)
BrC1CC(Br)c2c1c1c(c3c2C(Br)CC3Br)C(Br)CC1Br (centres undefined),115%,80.9%,95.7%,98.5%,80.3%,111%,103%,92%,105%,97.7%
c1ccc2nc(Cn3c[n+](Cc4ccc5ccccc5n4)c4ccccc43)ccc2c1,60.8%,17.8%,20.3%,26.4%,44.1%,54.9%,55.5%,41.5%,-9.49% (active),21.7%
COc1cc(-c2nc3sc4c(c3c(=O)[nH]2)CCCCCC4)cc(OC)c1OC,12.1%,5.92% (active),25.6%,7.21% (active),0.561% (active),27.2%,13.7%,-5.36% (active),63.7%,23.1%
CCSc1nc(-c2ccc(F)cc2)c(C#N)c(=O)[nH]1,122%,124%,85.1%,114%,104%,116%,103%,108%,102%,110%
CNCCCn1c2c(c3ccc(F)cc3c1=O)C(=O)c1cc(OC)cnc1-2,0.683% (active),1.41% (active),-56.6% (active),11.7%,-78.8% (active),4.62% (active),-15.3% (active),-24.7% (active),-16.5% (active),-10.8% (active)
COc1ccc2nc(-c3ccc(Cl)cc3)cc(-c3nnc(SCC(=O)Nc4ccc(C(C)=O)cc4)n3-c3ccccc3)c2c1,105%,104%,92.9%,86.8%,102%,87.3%,102%,85.4%,110%,93.8%
CCCCCCCCCCOC(C)=O,112%,107%,108%,107%,112%,106%,80%,96.1%,94%,106%
COP(=O)(OC)C(c1ccc(O)cc1)(c1ccc(O)cc1)c1ccc(O)cc1,105%,90.6%,127%,93.7%,67.2%,106%,82.7%,107%,100%,86%
Fc1ccccc1C1c2ccccc2-c2nccn21 (centres undefined),99.2%,73.9%,98.2%,102%,-1.68% (active),109%,89.3%,98.9%,96.6%,104%
CCN(CC)CCSc1ncnc2c1cnn2-c1ccc(S(N)(=O)=O)cc1,97%,63.2%,69.1%,93.3%,34.2%,105%,54.5%,94.4%,65.5%,98.6%
COc1cnc2c(c1)C(=O)c1c-2n(CCCNC(C)C)c(=O)c2cc(F)ccc12,-8.54% (active),-6.91% (active),-70.1% (active),1.51% (active),-85.5% (active),4.2% (active),-23% (active),-73.4% (active),-16% (active),-81.9% (active)
OC(c1ccccc1)C(NCc1ccccc1)c1ccccc1 (centres undefined),117%,106%,104%,98.3%,107%,92.8%,94%,90.6%,110%,79.9%
CC(C)C[C@H](NC(=O)/C=C/Cn1ccc2ccccc2c1=O)B(O)O,40.6%,35.8%,-30% (active),35.1%,8.46% (active),24.6%,26.8%,15.1%,43.2%,21.1%
